Screens (PubChem)
A selection: hits, their analogues and other compounds. The true share with any hit is near 6.6%.
Autofluor 339 – intrinsic fluorescence of library compounds, ex339/em460 – biochemical, MLSMR library, data from DPM-DC assay, artefact control, profiling panel; compound autofluorescence, ex339/em460 nm, NADH buffer; hits give high values; 1 = no-compound wells, NADH background; fluorescence fold increase at 10 µM; 65,000 compounds, 5.5% hits; AID 709, 2007;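 active = at 10 µM, mean starting fluorescence two-fold or more over control wells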;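 also: signal is the first read of a kinetic run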
Spn MK inh – S. pneumoniae MK inhibitors, primary screen, biochemical, PK/LDH-coupled NADH absorbance. mevalonate kinase [Streptococcus pneumoniae D39]. purified MK, PK/LDH-coupled NADH absorbance 340 nm. inhibition, % at 10 µM. 65,000 compounds, 0.48% hits. AID 555, 2006;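 active = ranked among the strongest by inhibition in the single 10 µM screen, a fixed top-ranked set picked for dose follow-up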
PMK inhibit – S. pneumoniae PMK inhibitors, primary screen, biochemical, mevalonate pathway, pilot trial included; phosphomevalonate kinase (Streptococcus pneumoniae D39); purified PMK, PK/LDH-coupled NADH absorbance 340 nm; inhibition, % at 10 µM; 65,000 compounds, 0.49% hits; AID 539, 2006;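 active = top-ranked compounds by inhibition in the single 10 µM screen, taking a fixed number of the strongest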;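 also: 0% = full reaction with DMSO carrier and 100% = background rate without enzyme reaction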
NADH enzymes – inhibitors of PK/LDH coupling enzymes, profiling panel, artefact control, biochemical, MLSMR library. coupled PK/LDH NADH assays, four targets. IC50, µM (top dose mostly 10 µM), inactives show at the top dose inhibition. 65,000 compounds, 0.02% hits;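 active = single-dose screening hits from any of four coupled enzyme assays that gave an IC50 when retested across doses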;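 also: the DPM-DC format reads NADH fluorescence rather than 340 nm absorbance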
Spn DPM-DC inh – S. pneumoniae DPM-DC inhibitors, primary screen, biochemical, PK/LDH-coupled NADH fluorescence. calls only at 10 µM. purified DPM-DC. diphosphomevalonate decarboxylase (Streptococcus pneumoniae D39). 65,000 compounds, 0.49% hits. AID 556, 2006;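 active = the 320 compounds with the highest percent inhibition in the single-dose primary screen, excluding strongly autofluorescent ones, cut at about 32% in these data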;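 also: kinetic rate of NADH fluorescence loss reporting ADP formed by the decarboxylase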
* marks the source's active call; other numbers are inactive results.

CN(C)C(CNC(=O)c1cccnc1Sc1ccccc1)c1ccco1 (stereo unspecified) was read as Autofluor 339 1.16, Spn MK inh 1.0, PMK inhibit 15.0, NADH enzymes 5.0% and Spn DPM-DC inh inactive.
For CCOc1cccc(C(=O)Nc2cccc(-c3nnc(-c4ccc(C)cc4)o3)c2)c1 the results were Autofluor 339 3.57*, Spn MK inh 0.0, PMK inhibit 1.0 and NADH enzymes 1.0%.
Cc1cc(N)n(-c2nc(-c3cccnc3)nc3ccccc23)n1 was read as Autofluor 339 1.07, Spn MK inh 11.0, PMK inhibit 0.0, NADH enzymes 6.0% and Spn DPM-DC inh inactive.
CC1(C)CC(=O)C(C=NCC2CCN(C(=O)Nc3ccccc3)CC2)=C(O)C1 was read as Autofluor 339 1.11, Spn MK inh 2.0, PMK inhibit 0.0, NADH enzymes 1.0% and Spn DPM-DC inh inactive.
For O=C(NC1CCCCCCC1)c1ccc2c(c1)N(Cc1ccc(F)cc1)C(=O)CS2=O (stereo unspecified) the results were Autofluor 339 1.16, Spn MK inh 3.0, PMK inhibit 15.0, NADH enzymes 6.0% and Spn DPM-DC inh inactive.
`CC1CCN(Cc2ccc(-c3nn[nH]n3)cc2)CC1` gave Autofluor 339 1.04, Spn MK inh 10.0, PMK inhibit 1.0, NADH enzymes 1.0% and Spn DPM-DC inh inactive.
Screening CCC(=O)N(Cc1cc2cc(OC)ccc2[nH]c1=O)c1ccc(C)cc1C returned Autofluor 339 3.09*, Spn MK inh 6.0, PMK inhibit 15.0, NADH enzymes 10.0% and Spn DPM-DC inh inactive.
CC(C)c1ccc2oc(-c3ccc(N)cc3)nc2c1 was read as Autofluor 339 2.12*, Spn MK inh 14.0, PMK inhibit 4.0 and NADH enzymes 9.0%.
`O=c1[nH]c2cc3c(cc2cc1C(c1nnnn1Cc1ccccc1)N1CCCc2ccccc21)OCO3` (stereo unspecified) gave Autofluor 339 1.43, Spn MK inh 0.0, PMK inhibit 13.0, NADH enzymes 3.0% and Spn DPM-DC inh inactive.
Screening CCOc1nc(-c2ccccc2)ccc1-c1noc(-c2ccco2)n1 returned Autofluor 339 2.58*, Spn MK inh 0.0, PMK inhibit 19.0, NADH enzymes 16.0% and Spn DPM-DC inh inactive.
`O=c1c2c3c(sc2nc2sc(CN4CCOCC4)cn12)CCCC3` gave Autofluor 339 1.36, Spn MK inh 3.0, PMK inhibit 6.0, NADH enzymes 6.0% and Spn DPM-DC inh inactive.
`Cc1cc(N2CCN(C(=O)c3ccco3)CC2)n2ncnc2n1` gave Autofluor 339 1.05, Spn MK inh 42.0*, PMK inhibit 18.0, NADH enzymes 20.0% and Spn DPM-DC inh inactive.
Cc1c(Cc2ccccc2)c(=O)oc2c(CN(C)C)c(O)c(Cl)cc12 was read as Autofluor 339 3.77*, Spn MK inh 1.0, PMK inhibit 2.0 and NADH enzymes 2.0%.
